Source: PubChem (National Center for Advancing Translational Sciences (NCATS))
Six1-Eya2 blk – Six1/Eya2 interaction inhibition | AlphaScreen GST-Six1/His-Eya2 binding, biochemical; hits give low values | activity change, % (test concentration not listed) | hit rate 0.56% among 360,000 | AID 651725; in the data active = activity change below about -65%; inconclusive = mostly about -30% to -63%
Target sequence (O00167 whole entry, looked up): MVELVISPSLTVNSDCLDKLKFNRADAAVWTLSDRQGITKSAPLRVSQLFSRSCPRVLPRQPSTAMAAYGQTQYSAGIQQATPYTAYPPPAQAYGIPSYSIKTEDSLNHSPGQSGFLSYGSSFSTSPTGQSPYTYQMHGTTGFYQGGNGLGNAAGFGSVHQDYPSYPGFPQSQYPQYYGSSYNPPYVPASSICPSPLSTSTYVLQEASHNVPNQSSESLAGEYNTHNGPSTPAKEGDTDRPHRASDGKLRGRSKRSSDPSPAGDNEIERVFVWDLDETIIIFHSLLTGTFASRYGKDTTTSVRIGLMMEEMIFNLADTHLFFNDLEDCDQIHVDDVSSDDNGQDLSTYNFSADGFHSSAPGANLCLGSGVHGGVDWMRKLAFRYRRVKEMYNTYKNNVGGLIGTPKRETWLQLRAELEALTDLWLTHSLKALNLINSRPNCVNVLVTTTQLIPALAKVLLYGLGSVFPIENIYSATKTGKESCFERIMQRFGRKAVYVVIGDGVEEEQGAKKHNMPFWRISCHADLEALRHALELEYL
Target sequence (Q15475 whole entry, looked up): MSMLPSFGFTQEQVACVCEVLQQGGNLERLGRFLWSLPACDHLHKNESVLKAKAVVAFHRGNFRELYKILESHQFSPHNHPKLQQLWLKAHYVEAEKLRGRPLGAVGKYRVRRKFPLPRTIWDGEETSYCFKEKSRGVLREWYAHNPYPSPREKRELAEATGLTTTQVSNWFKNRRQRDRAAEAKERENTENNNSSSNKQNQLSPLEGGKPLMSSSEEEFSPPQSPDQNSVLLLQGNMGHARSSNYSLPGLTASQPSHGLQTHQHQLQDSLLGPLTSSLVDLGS
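GST-Six1 + His-Eya2 (5X stock: 250/500 nM); Tris pH 8.0, 300 mM NaCl, 0.05% BSA, 0.02% Tween 20; GSH donor/Ni acceptor beads; 1 h 37 °C dark; AlphaScreen readout.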
JMJD2A Tudor inh – blocks the human JMJD2A Tudor domain | hit rate 4.4% among 390,000 | AlphaScreen JMJD2A-Tudor / H3K4me3 peptide binding | O75164 | Potency, µM (highest dose often 114 µM), most hits filed as inhibitors; also: nearly all actives have a fitted effect of over 50% in size
G9a inh – inhibitors of human histone lysine methyltransferase G9a; Q96KQ7; G9a H3K9 monomethylation, AlphaScreen, 2 h; Potency, µM (top dose mostly 102 µM), hits mostly inhibitors; hit rate 8.8% among 350,000; AID 504332; also: nearly all actives have a fitted effect of over 75% in size
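G9a (20 nM) preincubated 15 min RT with compounds, then 500 nM biotinylated H3K9 peptide and 20 uM SAM added; 2 h RT reaction. Monomethyl-H3K9 product detected by AlphaScreen with anti-H3K9me1 antibody, streptavidin donor and anti-rabbit IgG acceptor beads.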
CtBP-E1A inh – blocks the CtBP interaction with E1A; hit rate 0.49% among 340,000; AlphaScreen GST-E1A/His-CtBP binding, 1536-well; hits give low values; activity change, % (concentration not given with the values); in the data active = activity change below about -65%; inconclusive = mostly about -30% to -63%
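Homogeneous bead-based format: GST-tagged E1A captured on glutathione donor beads, His-tagged CtBP on nickel acceptor beads; compounds precede bead addition by 2 h at 37 °C.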
HP1b binding inh – inhibitors of HP1-beta chromodomain binding to methylated histone tails; AlphaScreen HP1-beta / biotin-H3K9me3 peptide binding; Potency, µM (titrated, usually from 114 µM), most hits filed as inhibitors; P83916; hit rate 0.56% among 390,000; also: nearly all actives have a fitted effect of over 70% in size
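AlphaScreen: HP1-beta (50 nM) preformed 30 min with biotin-H3(1-18)K9me3 peptide (50 nM) in PBS pH 7.4, 0.01% Tween-20. Compound added for 30 min at RT, then streptavidin donor/nickel chelate acceptor beads (10 ug/mL) for 30 min.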
BAZ2B block – inhibitors of human BAZ2B bromodomain; Q9UIF8; AlphaScreen BAZ2B-H3K14Ac peptide displacement; Potency, µM (highest dose often 114 µM), most hits filed as inhibitors; hit rate 4.4% among 360,000; also: nearly all actives have a fitted effect of over 60% in size
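BAZ2B 50 nM plus b-H3(5-23)K14Ac 50 nM, PBS pH 7.4/0.01% Tween-20, 30 min RT; compound added (max 110 uM), 30 min RT; streptavidin donor/Ni-chelate acceptor beads 10 ug/mL final, 20 min dark; AlphaScreen read.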
Numbers stand for hits; n = inactive; u = inconclusive; x = no result given; [ ] = dose if it differs, or a comment. Hits are enriched below; roughly 10% of the tested compounds scored in any of these assays. Unless noted, calls follow the shape of the dose curve; as a rule, active = well fitted inhibition curve with a large enough effect; inconclusive = small, poorly fitted or top-dose-only effect; inactive = no such curve, though single readings can be large or run the other way.

SMILES	Six1-Eya2 blk	JMJD2A Tudor inh	G9a inh	CtBP-E1A inh	HP1b binding inh	BAZ2B block
CC1CN(S(=O)(=O)c2cccc(C(=O)N(Cc3nnc(-c4ccccc4Cl)o3)C3CC3)c2)CC(C)O1 (centres undefined)	n	n	n[0.501 µM]	n	n	n
Cn1cccc1/C=N/NC(=O)c1cc2ccccc2cc1O	n	u	n	n	u	28µM
S=c1[nH]c(-c2ccccc2)cn1/N=C/c1ccc(Br)cc1	n	n	12.6µM	n	n	n
Oc1ccc(Cl)cc1-c1cc(-c2ccco2)[nH]n1	n	n[11.4 µM]	u	n	7.94µM	39.8µM
Cc1ccc(N2CCN(C(C(=O)Nc3c(C)cccc3C)c3cc4ccccc4o3)CC2)cc1 (centres undefined)	n	x	x	n	x	x
COCCN(CCOC)C(=O)c1ccc(SCc2ccc(C)cc2)c([N+](=O)[O-])c1	n	n	56.2µM	n	n	u
COc1ccc(C(C)C)cc1-c1cncc(NC(C)=O)n1	n	x	x	n	x	x
CCN(CC)CCC(c1ccc(N(C)C)cc1)c1c(O)cc(OC)cc1OC (centres undefined)	u	39.8µM	u	u	u	50.1µM
CCCCNC(=O)c1ccc2nc(-c3cccs3)c(-c3cccs3)nc2c1	x	n	x	x	n	x
COc1ccc(C2c3c(oc4ccc(C)cc4c3=O)C(=O)N2CCCN2CCOCC2)cc1OC (centres undefined)	x	n	n	x	n	n
CCCN(CC(=O)Nc1cccc(Br)c1)CC(=O)Nc1ccc(F)c(F)c1F	n	n	11µM	n	n	n
Cc1ccc(/C=C/C(=O)N2CCN(Cc3ccccc3)CC2)o1	n	n	3.98µM	n	n	u
COc1cccc(N2CCN(C(=O)C3CCC(CNS(=O)(=O)c4ccc(Br)s4)CC3)CC2)c1 (centres undefined)	x	n	n	x	n	n
O=[S+]([O-])([O-])c1ccc2c(c1)cc([S+](=O)([O-])[O-])c1nn(-c3ccc(/C=C/c4ccc(-n5nc6c([S+](=O)([O-])[O-])cc7cc([S+](=O)([O-])[O-])ccc7c6n5)cc4[S+](=O)([O-])[O-])c([S+](=O)([O-])[O-])c3)nc12	x	56µM	x	x	n	x
CCCN(CCC)CC(O)Cn1cc(/C=C/C(=O)c2ccc(OC)cc2)c2ccccc21 (centres undefined)	x	44.7µM	n	x	n	u
CCc1ccc(NC2=CC(=O)CC(c3ccco3)C2)cc1 (centres undefined)	n	u	50µM	n	n	u
CC1=NN(C(N)=S)C(=O)C1N=Nc1ccccc1 (centres undefined)	n	n	n	x	n	n
O=C(CSc1ncccn1)N(Cc1cccnc1)C(CCc1ccccc1)c1nc2ccccc2[nH]1 (centres undefined)	n	x	x	n	x	x
O=C(OCCN1CCOCC1)C(c1ccccc1)c1ccccc1	n	u	n	n	n	n
CCn1c(=O)n(CC)c2cc(N3CCCC3)c(NC(=O)c3c(F)cccc3F)cc21	n	n	u	x	n	u
COc1ccc(NC(=O)CN(C)C(=O)c2ccc(-c3cccc(C(F)(F)F)c3)o2)cc1	n	n	n	n	n	n
CCCc1cc(=O)oc2c(C)c3c(cc12)CN(CCc1ccc(Cl)cc1)CO3	x	n	n	x	n	n
Cc1ccc(NC(=O)Cn2cnc3sc(C(=O)O)c(C)c3c2=O)cc1Cl	x	n	n	x	n	n
O=C(NNc1ccccc1)Nc1cc(Cl)ccc1Cl	n	u	x	n	50µM	x
COc1ccc(C2NC(=O)NC(C)=C2[N+](=O)[O-])cc1OC (centres undefined)	n	n	n	n	n	n
SMILES	Six1-Eya2 blk	JMJD2A Tudor inh	G9a inh	CtBP-E1A inh	HP1b binding inh	BAZ2B block
COc1cc([N+](=O)[O-])cc(/C=N/NC(=O)CSc2ccccn2)c1O	-81.6	79.4µM	x	-91.0	n	u
Cc1ccc(C(=O)NCCOc2cccc(C)c2)cc1	n	n	n	n	n	n
CCCOc1ccc(CN(CCO)CCO)cc1[N+](=O)[O-]	n	n	n	n	n	n
Cc1ccc(C)c(NNC(=O)C(=O)NNc2cc(C)ccc2C)c1	n	u	28µM	n	n	n
COc1ccc(C2C(C(C)=O)=C(O)C(=O)N2c2cccnc2)cc1OC (centres undefined)	n	79µM	u	n	n	u
CC(/C=N/Nc1nc(C)cc(=O)[nH]1)=C\c1ccccc1	n	n	u	n	n	n
CCCC(C)NC(=O)c1ccc2[nH]c3c(c2c1)CC(C)CC3 (centres undefined)	n	n	u	n	n	n
CC(C)(CNc1ccc(C(F)(F)F)cc1[N+](=O)[O-])N1CCOCC1	n	u	70.8µM	n	n	u
Cn1c(=O)c2c(-c3ccccc3Br)n(CCc3ccccc3)cc2n(C)c1=O	x	u	u	x	n	u
Cc1ccc(NC(=O)Nc2nnc(N3CCCC3)s2)c(C)c1	x	n	n	x	n	n
Cc1ccnc(N=Cc2nc(-c3ccccc3Br)oc2O)c1	n	n	n	x	n	n
O=C(Nc1ccc(N2CCCCC2)cc1)c1ccc2c(c1)OCCO2	n	u	3.5µM	n	n	n
Cc1ccc(CNC(=O)CCCn2c(=O)c3ccccc3n(CC(=O)Nc3ccc(C)c(C)c3)c2=O)cc1	x	n	n	x	n	n
C/C(=N\NS(=O)(=O)c1ccc(Cl)c([N+](=O)[O-])c1)c1ccc(C)o1	n	u	n[12.7 µM]	n	n	79µM
COc1ccc(NC(=O)CN(C)CC(=O)Nc2cccc(C(C)=O)c2)cc1	n	10µM	4.5µM	n	u	35µM
COc1ccc(C2C(C#N)=C(N)N(c3cccnc3)C3=C2C(=O)CC(C)(C)C3)cc1OC (centres undefined)	n	n	35.5µM	n	n	n
O=C(c1ccc(S(=O)(=O)N2CCCCC2)cc1)N1CCN(c2ccccc2)CC1	n	n	n[12.7 µM]	n	n	n
COc1ccccc1NC(=O)C(C)OC(=O)c1cccc(-n2cnnn2)c1 (centres undefined)	n	n	n	n	n	n
O=C(NC1CCCC1)C1c2ccccc2OCC(=O)N1CCCN1CCOCC1 (centres undefined)	n	x	x	n	x	x
CCn1c(C(C)NS(=O)(=O)c2ccc(Cl)cc2)n[nH]c1=S (centres undefined)	n	20µM	x	n	n	n
Cc1sc2ncnc(SC(C)C(=O)N3c4ccccc4Sc4ccccc43)c2c1C (centres undefined)	n	n	n	n	n	n
C[C@H](Cc1ccccc1)Nc1ncnc2c1ncn2[C@@H]1O[C@H](CO)[C@H](O)[C@H]1O	x	x	n	x	x	x
Cc1ccc2oc3c(c(=O)c2c1)C(c1ccc(F)cc1)N(Cc1ccc2c(c1)OCO2)C3=O (centres undefined)	x	n	n	x	n	n
Cc1cc(=O)[nH]c(-n2[nH]c3c(c2=O)CCCC3)n1	u	2.24µM	n	u	n	12.6µM
O=C(CCC(=O)Nc1ccccc1)N/N=C/c1ccncc1	n	n[11.4 µM]	n	n	n	n
SMILES	Six1-Eya2 blk	JMJD2A Tudor inh	G9a inh	CtBP-E1A inh	HP1b binding inh	BAZ2B block
Cc1c(C(=O)Nc2ccc(Nc3ccccc3)cc2)cccc1[N+](=O)[O-]	n	u	40µM	x	n	u
Cc1cc(C)cc(OC(C)C(=O)Nc2ccccc2C(=O)NCc2cccnc2)c1 (centres undefined)	n	n	50µM	n	n	n
C[C@H](NC(N)=O)C(=O)Nc1ccc(OCc2ccccc2)cc1	n	n	n	n	n	n
O=C(NCc1cccnc1)c1ccc(Cl)c(S(=O)(=O)N2CCCCCC2)c1	n	25µM	n	n	n	n
CNC(=O)c1c(N)sc2c1CCCCC2	x	x	10µM	x	x	n
COc1cccc(Nc2ccccc2C(=O)O)c1	n	n	40µM	n	n	u
